Assay [1] can be described thus: NS1 protein of Zika virus - qHTS assay to identify small molecule inhibitors in human HEK 293 cells (AID 1347053). Also: series mostly up to about 46 µM; nearly all actives have a fitted effect of over 55% in size. The method, boiled down: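 Following 20 h seeding, HEK 293 cells took compound, then 1 h later ZIKV MR766 (MOI = 0.5). Incubation ran 24 h at 37 C before TR-FRET detection of NS1; a drop in signal indicates inhibition.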
In general terms: Quantitative high-throughput screening tests each substance at several concentrations.

Assay [2] is described as follows: qHTS of pediatric cancer cell lines to identify multiple opportunities for drug repurposing: Primary screen for TC32 cells (AID 1347089). Also: nearly all actives have a fitted effect of over 60% in size. Summed up: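 TC32 cells, 500-1,000/well in growth medium, compound-treated 48 h at 37 °C; viability from CellTiter-Glo luminescence. Primary screen: MIPE 11-point (0.78 nM–46 µM final), NPC 8-point (0.59 nM–46 µM final); confirmatory at 11-point dilutions.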

Assay [3] can be described thus: qHTS of pediatric cancer cell lines to identify multiple opportunities for drug repurposing: Primary screen for DAOY cells (AID 1347090). Also: series mostly up to about 46 µM; nearly all actives have a fitted effect of over 55% in size. The method, boiled down: (§1)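 Cell viability, CellTiter-Glo luminescence; 500-1,000 cells/well, 8- or 11-point titration, 48 h compound exposure at 37 degrees C, 5% CO2. Controls: DMSO neutral, bortezomib 2.3 µM final as positive.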

The nature of assay [4]: qHTS of pediatric cancer cell lines to identify multiple opportunities for drug repurposing: Primary screen for SJ-GBM2 cells (AID 1347091). Summed up: as §1
Assay [5] can be described thus: qHTS of pediatric cancer cell lines to identify multiple opportunities for drug repurposing: Primary screen for A673 cells (AID 1347092). Also: nearly all actives have a fitted effect of over 45% in size. Summed up: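 A673 cells (500-1,000 cells/well) were treated 48 hours at 37 degrees C with compounds at 11-point (0.78 nM to 46 µM) or 8-point (0.59 nM to 46 µM) dilutions. Viability read by CellTiter-Glo luminescence; concentration-response curves fitted.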

A short description of assay [6]: qHTS of pediatric cancer cell lines to identify multiple opportunities for drug repurposing: Primary screen for SK-N-MC cells (AID 1347093). Also: potency is read from the fitted curve at half-maximal effect. Summed up: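 Metabolically active cells were quantified by ATP-dependent luminescence (CellTiter-Glo, 15 min at room temperature) following 48 h treatment. Cells had been plated at 500-1,000 per well and settled for 5 h beforehand.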

The nature of assay [7]: qHTS of pediatric cancer cell lines to identify multiple opportunities for drug repurposing: Primary screen for BT-37 cells (AID 1347094). Also: series mostly up to about 57 µM. The method, boiled down:
(§2)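 Plated cells (500-1,000 per well, growth media) were allowed to settle for 5 hours, treated with compound dilutions for 48 hours, then lysed with CellTiter-Glo for 15 min at room temperature before luminescence reading.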

The nature of assay [8]: qHTS of pediatric cancer cell lines to identify multiple opportunities for drug repurposing: Primary screen for NB-EBc1 cells (AID 1347095). The method, boiled down:
as §2

Assay [9] can be described thus: qHTS of pediatric cancer cell lines to identify multiple opportunities for drug repurposing: Primary screen for U-2 OS cells (AID 1347096). Also: nearly all actives have a fitted effect of over 50% in size. The method, boiled down: (§3)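 Cells (500-1,000/well) rested 5 h, then received compounds for 48 h; metabolically active cells were measured by CellTiter-Glo luminescence. Final concentrations spanned up to 46 µM (MIPE, 11-point) or 0.59 nM-46 µM (NPC, 8-point) in primary screens, 11-point in follow-ups.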

A short description of assay [10]: qHTS of pediatric cancer cell lines to identify multiple opportunities for drug repurposing: Primary screen for Saos-2 cells (AID 1347097). Also: nearly all actives have a fitted effect of over 40% in size. Summed up:
as §2

A short description of assay [11]: qHTS of pediatric cancer cell lines to identify multiple opportunities for drug repurposing: Primary screen for SK-N-SH cells (AID 1347098). Also: nearly all actives have a fitted effect of over 65% in size. The method, boiled down:
as §3

A short description of assay [12]: qHTS of pediatric cancer cell lines to identify multiple opportunities for drug repurposing: Primary screen for NB1643 cells (AID 1347099). Also: nearly all actives have a fitted effect of over 50% in size. The method, boiled down: as §2
Assay [13] can be described thus: qHTS of pediatric cancer cell lines to identify multiple opportunities for drug repurposing: Primary screen for LAN-5 cells (AID 1347100). The method, boiled down:
as §3

The nature of assay [14]: qHTS of pediatric cancer cell lines to identify multiple opportunities for drug repurposing: Primary screen for BT-12 cells (AID 1347101). Also: nearly all actives have a fitted effect of over 25% in size. The method, boiled down: as §3
The nature of assay [15]: qHTS of pediatric cancer cell lines to identify multiple opportunities for drug repurposing: Primary screen for Rh18 cells (AID 1347102). Also: nearly all actives have a fitted effect of over 65% in size. The method, boiled down: as §3
A short description of assay [16]: qHTS of pediatric cancer cell lines to identify multiple opportunities for drug repurposing: Primary screen for OHS-50 cells (AID 1347103). Also: nearly all actives have a fitted effect of over 40% in size. Summed up:
as §3

A short description of assay [17]: qHTS of pediatric cancer cell lines to identify multiple opportunities for drug repurposing: Primary screen for RD cells (AID 1347104). Also: nearly all actives have a fitted effect of over 55% in size. Summed up: as §2
A short description of assay [18]: qHTS of pediatric cancer cell lines to identify multiple opportunities for drug repurposing: Primary screen for control Hh wild type fibroblast cells (AID 1347106).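 Also: series mostly up to about 46 µM; a drop in luminescence marks cytotoxicity and a rise apparent proliferation; nearly all actives have a fitted effect of over 55% in size.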 Summed up: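 Viability after 48 h compound treatment at 37C, 500-1,000 cells/well, read as ATP luminescence with CellTiter-Glo. Primary screens used 11-point (MIPE, 0.78 nM-46 µM) or 8-point (NPC, 0.59 nM-46 µM) final concentrations; follow-up screens used 11-point dilutions.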

The nature of assay [19]: qHTS of pediatric cancer cell lines to identify multiple opportunities for drug repurposing: Primary screen for Rh30 cells (AID 1347107). Also: series mostly up to about 46 µM; nearly all actives have a fitted effect of over 75% in size. Summed up:
as §3

A short description of assay [20]: qHTS of pediatric cancer cell lines to identify multiple opportunities for drug repurposing: Primary screen for MG 63 (6-TG R) cells (AID 1347105). Also: nearly all actives have a fitted effect of over 50% in size. The method, boiled down: as §2

Results filed as inconclusive are left out. Values without a mark were called inactive. Active and inactive are the calls of the source. Calls follow the shape of the dose curve; as a rule, active = well fitted curve in the direction sought with a large enough effect; inconclusive = small, poorly fitted or top-dose-only effect, or another doubt; inactive = no such curve, though single readings can be large; an effect the other way counts as inactive or inconclusive.

With `C=CCOc1ccccc1OCC(O)CNC(C)C` (stereo unspecified), the molecule was called inactive in [1], in [2], in assay [3], in assay [4], in [5] and in assay [7]. The molecule was classed as inactive in assay [8], in assay [9], in assay [10], in assay [11], in [13] and in assay [14]. Besides, the result in assay [15], in assay [16], in assay [17], in assay [18] and in assay [19] was inactive. Besides, the Potency entry in [6] and in [12] was “inactive” each time.

Regarding `Cc1cccc(C(=O)O)c1O`, the call in assay [1], in assay [2], in [3], in [4], in [5] and in [7] was inactive. The molecule was classed as inactive in assay [8], in assay [9], in [10], in assay [11], in assay [13] and in [14]. Besides, the molecule was classed as inactive in [15], in assay [16], in assay [17], in [18] and in assay [19]. The Potency entry in assay [6] and in assay [12] was “inactive” each time.

With `OCCN1C[C@H](O)[C@@H](O)[C@H](O)[C@H]1CO`, the result in assay [1], in assay [2], in assay [3], in assay [4], in [5] and in assay [7] was inactive. For the same molecule, the call in [8], in assay [9], in assay [10], in assay [11], in assay [13] and in assay [14] was inactive. Besides, the molecule was called inactive in assay [15], in [16], in assay [17], in assay [20], in assay [18] and in [19]. The Potency result in assay [6] and in assay [12] was “inactive” each time.

Regarding `CC(=O)N[C@H]1[C@H]([C@H](O)[C@H](O)CO)OC(C(=O)O)=C[C@@H]1N=C(N)N`, the result in assay [1], in assay [2], in assay [3], in [4], in assay [5] and in assay [7] was inactive. Besides, the outcome in assay [8], in assay [9], in [10], in assay [11], in [13] and in [14] was inactive. Further, the molecule was classed as inactive in [15], in assay [16], in assay [17], in assay [20], in assay [18] and in [19]. The Potency result in [6] and in [12] was “inactive” in each case.

For `O=c1[nH]c(=O)n([C@H]2C[C@H](O)[C@@H](CO)O2)cc1I`, the call in assay [1], in assay [2], in [3], in assay [4], in assay [5] and in assay [7] was inactive. In addition, the result in assay [8], in assay [9], in assay [10], in assay [11], in [13] and in assay [14] was inactive. Moreover, the outcome in assay [15], in assay [16], in assay [17], in assay [20], in assay [18] and in assay [19] was inactive. For the same molecule, the Potency entry in [6] and in [12] was “inactive” throughout.

As for `CC(=O)N[C@@H](CC(C)C)C(=O)O`, the molecule was classed as inactive in assay [1], in assay [2], in assay [3], in [4], in [5] and in assay [7]. Also, the molecule was classed as inactive in [8], in [9], in assay [10], in assay [11], in [13] and in [14]. The outcome in [15], in assay [17], in [20], in assay [18] and in [19] was inactive. Moreover, the Potency entry in assay [6] and in [12] was “inactive” in each case.

As for `Cn1c([N+](=O)[O-])cnc1COC(N)=O`, the outcome in assay [1], in assay [2], in assay [3], in [4], in assay [5] and in assay [7] was inactive. In addition, the molecule was called inactive in assay [8], in [9], in [10], in assay [11], in [13] and in assay [14]. In addition, the molecule was called inactive in assay [15], in assay [16], in [17], in assay [20], in [18] and in [19]. Also, the Potency result in [6] and in assay [12] was “inactive” each time.

Turning to `NNc1nnc(NN)c2ccccc12`, the outcome in [1], in assay [2], in assay [3], in [4], in assay [5] and in [7] was inactive. For the same molecule, the molecule was classed as inactive in assay [8], in assay [9], in assay [10], in assay [11], in assay [13] and in assay [14]. For the same molecule, the molecule was called inactive in assay [15], in [16], in assay [17], in assay [20], in assay [18] and in assay [19]. The Potency result in assay [6] and in assay [12] was “inactive” each time.

`CCOC(N)=O`: the molecule was classed as inactive in assay [1], in [2], in [3], in assay [4], in [5] and in assay [7]. The call in assay [8], in [9], in assay [10], in assay [11], in assay [13] and in assay [14] was inactive. The molecule was classed as inactive in assay [15], in assay [16], in [17], in assay [20], in [18] and in [19]. The Potency result in assay [6] and in assay [12] was “inactive” throughout.

For `CCCCCCCC(=O)OCC(O)CO` (stereo unspecified), the molecule was called inactive in assay [1], in assay [2], in assay [3], in assay [4], in assay [5] and in [7]. Besides, the call in assay [8], in assay [9], in assay [10], in assay [11], in assay [13] and in assay [14] was inactive. Further, the molecule was called inactive in assay [15], in assay [16], in assay [17], in assay [20], in assay [18] and in assay [19]. Further, the Potency result in assay [6] and in [12] was “inactive” throughout.

Consider `C/C(=C(\CCO)SS/C(CCO)=C(\C)N(C=O)Cc1cnc(C)nc1N)N(C=O)Cc1cnc(C)nc1N`, for which the molecule was called inactive in assay [1], in assay [2], in assay [3], in assay [4], in [5] and in assay [7]. For the same molecule, the result in assay [8], in assay [9], in assay [10], in assay [11], in [13] and in assay [14] was inactive. The call in assay [15], in assay [16], in assay [17], in [20], in assay [18] and in [19] was inactive. Also, the Potency entry in assay [6] and in assay [12] was “inactive” in each case.

For `CC(O)CCCCn1c(=O)c2c(ncn2C)n(C)c1=O` (stereo unspecified), the molecule was called inactive in [1], in assay [2], in [3], in assay [4], in assay [5] and in [7]. The outcome in assay [8], in [9], in [10], in assay [11], in [13] and in [14] was inactive. Further, the molecule was classed as inactive in assay [15], in assay [16], in assay [17], in assay [18] and in assay [19]. Besides, the Potency entry in [6] and in [12] was “inactive” throughout.

In the case of `O=C(O)/C=C/c1ccc(Cn2ccnc2)cc1`, the outcome in assay [1], in assay [2], in [3], in assay [4], in assay [5] and in assay [7] was inactive. In addition, the result in [8], in [9], in assay [10], in [11], in assay [13] and in [14] was inactive. Further, the molecule was classed as inactive in assay [15], in [16], in [17], in [20], in assay [18] and in [19]. The Potency entry in assay [6] and in assay [12] was “inactive” throughout.

As for `O=C(O)COC(=O)Cc1ccccc1Nc1c(Cl)cccc1Cl`, the molecule was classed as inactive in assay [1], in [2], in [3], in assay [4], in [5] and in assay [7]. In addition, the molecule was classed as inactive in [8], in assay [9], in [10], in assay [11], in assay [13] and in assay [14]. The result in [15], in [16], in assay [17], in [20], in assay [18] and in assay [19] was inactive. Moreover, the Potency in assay [6] was 26.6 µM (active). For the same molecule, in assay [12], the Potency result was “inactive”.

Source of the values: PubChem BioAssay (NCATS).
